TEAD-YAP inh – TEAD-YAP interaction inhibition; inhibition, % at 9.12 µM; AID 1259422; 1.4% of 640,000 active; HEK-TIYL cells, TEAD-Gal4/YAP UAS-luciferase luminescence; in the data active = inhibition above about 32%
FBW7 activator – activators of human E3 ligase FBW7 | Q969H0 | normalized activity (activation), % at 26.1 µM | 0.13% of 650,000 active | AlphaScreen FBW7–phospho-cyclin E peptide binding, activator screen | AID 1259310; in the data active = normalized activity above about 1.9%;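 also: purified mutant Fbw7 with reduced substrate affinity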
GPR151 ag – activators of human GPR151; Q8TDV0; PathHunter beta-arrestin GPR151 cells, luminescence; activation, % at 11.2 µM; 1% of 650,000 active; in the data active = activation above about 4.9%
MITF inh – human MITF inhibition, primary screen | O75030 | AlphaScreen MITF homodimerization, bead proximity signal | inhibition, % at 2.6 µM | 0.91% of 650,000 active | AID 1259374; in the data active = inhibition above about 50%
GPR151 conf act – confirmation of human GPR151 activators. activation, % at 11.2 µM. shares compounds with GPR151 ag. 6,700 tested, under 10 active. GPR151 PathHunter beta-arrestin cells, luminescence, 90 min; % of EA-reagent control over plate median;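 active = mean percent activation across replicates above the confirmation screen cutoff of 4.91%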
GPR119 counter – GPR119 activation, counter-screen for GPR151 activators | shares compounds with GPR151 ag | GPR119 PathHunter beta-arrestin cells, luminescence, 90 min; 0 = compound-well median, 100 = enzyme-acceptor control | activation, % at 11.2 µM | 0.3% of 6,700 active;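 active = mean percent activation in the counterscreen above 29.09%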;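 also: counterscreen on off-target GPR119 to flag nonselective hits from the GPR151 activator screen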
Hits are given with their value; . = inactive; / = no result given; ! = not confirmed by another sample. A selection: hits, their analogues and other compounds. The true share with any hit is near 3.5%.

SMILES	TEAD-YAP inh	FBW7 activator	GPR151 ag	MITF inh	GPR151 conf act	GPR119 counter
O=c1[nH]cnc2c1ncn2[C@@H]1O[C@H](CO)[C@@H](O)[C@H]1O	.	.	.	.	/	/
CC(=O)Nc1cc(C(=O)Nc2ccc(F)cc2)ccc1C	.	.	.	.	/	/
COc1ccc(C(=O)NNC(=O)C(=O)N2CCCC2)cc1OC	.	.	5.6	.	.	.
Cc1cc(C(=O)COC(=O)c2ccc(CO)cc2)c(C)n1-c1ccc(F)cc1	.	.	5.0	.	.	.
O=C(NCc1cccs1)NC1CC(=O)N(c2cccc(F)c2)C1 (stereo not drawn)	.	.	5.0	.	.	.
O=C(CSCC(=O)N1CCCCC1)Nc1nc(-c2ccc(Cl)s2)cs1	.	.	6.1	.	.	.
O=C(N/N=C/c1ccc(O)c(I)c1)c1ccc2c(c1)OCCO2	.	.	.	.	/	/
CCc1ccc(OCCCC(=O)NCc2ccco2)cc1	.	.	6.6	.	.	.
CC(=O)/C=C/c1ccc(OCc2ccc(Cl)nc2)cc1	.	.	.	.	/	/
CC(C)Oc1ccc(NC(=O)/C=C/c2ccc(F)cc2)cc1	.	.	6.7	.	.	.
COc1ccc(-c2c(-c3ccc(O)cc3O)n[nH]c2C)cc1	.	.	.	.	/	/
COc1ccc(CN2CCN(Cc3cccs3)C(CCO)C2)c(O)c1 (stereo not drawn)	.	.	5.1	.	.	.
O=C1C(c2ccc(F)cc2)N(C2CCCCC2)C(=O)CN1C1CCCCCC1 (stereo not drawn)	.	.	8.6	.	.	.
CN1CCN(/N=C(\NO)c2nonc2N)CC1	.	.	13!	.	.	.
Cc1c(NC(=O)Nc2cccc(Cl)c2)cccc1[N+](=O)[O-]	.	.	.	.	/	/
COc1ccc(-c2ccc(C(=O)Nc3ccccc3)s2)cc1	.	.	.	.	/	/
CC(=O)Nc1ccc(Nc2nc(-c3c(C)noc3C)nc3c2ncn3-c2ccsc2)cc1	.	.	.	.	/	/
O=CN1CCn2c3c(c(=O)c4cc(C5CCCCC5)ccc42)CCC31 (stereo not drawn)	.	.	7.3	.	.	.
Fc1cncc(-c2ccnc(Nc3ccc(-n4cnc(N5CCOCC5)n4)cc3)n2)c1	.	.	.	.	/	/
Nc1c(C(=O)c2ccc(Cl)cc2)sc2nc3c(cc12)CCCC3	.	.	.	.	/	/
Cc1ccc(N/C=C/C(=O)c2cccs2)cc1C	.	.	9.6	.	.	.
CCOC(=O)C1=C(CN2CCN(CC)CC2)NC(=O)NC1c1cc(C)ccc1C (stereo not drawn)	.	.	7.5	.	.	.
CC1CN(CCNC(=O)c2cn[nH]c2)Cc2ccccc2O1 (stereo not drawn)	.	.	.	.	/	/
Cc1ccc(/C=C2/C(=N)N3N=C(c4ccccc4C)SC3=NC2=O)cc1	.	.	.	.	/	/
CC(=O)N1CCOc2cc(S(=O)(=O)N3CCN(C)CC3)c(Cl)cc21	.	.	5.1	.	.	.
SMILES	TEAD-YAP inh	FBW7 activator	GPR151 ag	MITF inh	GPR151 conf act	GPR119 counter
CCOc1ccccc1Nc1nnc(SCc2cc(C(C)=O)ccc2OC)s1	.	.	.	.	/	/
Cc1cccc(C)c1NC(=O)CCC(=O)O	.	.	20.0	.	.	.
CCN(CC)C(=O)C1CCCN(c2nc(Nc3ccccc3)nc(N(CC)CC)n2)C1 (stereo not drawn)	.	.	5.7	.	.	.
CCCCCCc1cc2cc(-c3csc(C)n3)c(=O)oc2cc1O	.	.	.	.	/	/
O=c1c2ccccc2nc(/C=C/c2ccc(OCc3ccc(Cl)c(Cl)c3)cc2)n1-c1ccc(F)cc1	.	.	.	.	/	/
CCOC(=O)CNC(=O)N(Cc1ccccc1)Cc1ccccc1	.	.	5.3	.	.	.
CCCCc1ccc(NC(=O)c2cnc3ccccn3c2=O)cc1	.	.	.	.	/	/
Cc1ccc(/C(N)=N/OC(=O)COc2ccc(Br)cc2)cc1	.	.	8.5	.	.	.
CCn1c(Cc2ccccc2)nnc1SCC(=O)Nc1cc(C)on1	.	.	.	.	/	/
CCCCN(C)C1CCN(C(=S)Nc2ccc(OC)cc2)CC1	.	.	.	.	/	/
O=C(Nc1ccc(N2CCOCC2)cc1)C1CCN(c2ccc(Cl)nn2)CC1	.	.	6.0	.	.	.
O=C1CC2c3ccccc3C1C1C(=O)N(c3ccccc3)C(=O)C21 (stereo not drawn)	.	.	8.7	.	.	.
Cc1nonc1CN(C)C(=O)C1CC12CCN(C(=O)c1ccccc1C(F)(F)F)CC2 (stereo not drawn)	.	.	5.3	.	.	.
Cc1cccc(CN2CCN(C3CCC3)CCC2=O)c1	.	.	.	.	/	/
CCCNC(=O)C(=O)NCCc1ccc(OC)c(OC)c1	.	.	6.2	.	.	.
COc1ccc(Cl)cc1NC(=O)CSc1ccc2nc(-c3ccccc3)cn2n1	.	.	.	.	/	/
FC(F)(F)c1cc(-c2ccccc2)n(-c2cc(N3CCCCC3)ncn2)n1	.	.	5.4	.	.	.
CC(=O)Nc1ccc(Nc2cc(C)nc(Nc3cnccn3)n2)cc1	.	.	.	.	/	/
COc1cc(C)nc(N(CC(N)=O)S(=O)(=O)c2ccccc2)n1	.	.	.	.	/	/

Screening data (PubChem)
